Assay outcomes (PubChem BioAssay)
This is a sample that favours compounds with a hit; in the whole collection about 3.7% have one here.
BRCA1 expr act: qHTS Assay to Identify Small Molecule Activators of BRCA1 Expression; MCF7-BRCA1-FFLuc reporter, luminescence, 48 h; response scale: scaled: vehicle 0%, 10 µM genistein 100%; Potency, µM (highest dose often 46.1 µM), inactives show at the highest dose activation, usual class: activators; 380,000 tested, 1.1% active; also: potency is read from the fitted curve at half-maximal effect; nearly all actives have a fitted effect of over 80% in size
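Reporter cells (MCF7, BRCA1 promoter-firefly luciferase) received library compounds across a concentration series for 48 h. End-point luminescence was measured and concentration-effect curves derived after normalization.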
B2AR arrestin: qHTS assay of beta-arrestin-biased ligands of beta2-adrenergic receptor; beta-arrestin recruitment to beta2AR, cell-based reporter; 330,000 tested, 0.02% active; Potency, µM (titrated, usually from 46.1 µM), for the others: top-dose activation, most hits filed as activators; Beta-2 adrenergic receptor (Homo sapiens), P07550;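 also: potency is read from the fitted curve at half-maximal effect; 0% = DMSO controls and full agonism = EC100 isoproterenol or metaproterenol; nearly all actives have a fitted effect of over 65% in size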
Target sequence (P07550 whole entry, looked up): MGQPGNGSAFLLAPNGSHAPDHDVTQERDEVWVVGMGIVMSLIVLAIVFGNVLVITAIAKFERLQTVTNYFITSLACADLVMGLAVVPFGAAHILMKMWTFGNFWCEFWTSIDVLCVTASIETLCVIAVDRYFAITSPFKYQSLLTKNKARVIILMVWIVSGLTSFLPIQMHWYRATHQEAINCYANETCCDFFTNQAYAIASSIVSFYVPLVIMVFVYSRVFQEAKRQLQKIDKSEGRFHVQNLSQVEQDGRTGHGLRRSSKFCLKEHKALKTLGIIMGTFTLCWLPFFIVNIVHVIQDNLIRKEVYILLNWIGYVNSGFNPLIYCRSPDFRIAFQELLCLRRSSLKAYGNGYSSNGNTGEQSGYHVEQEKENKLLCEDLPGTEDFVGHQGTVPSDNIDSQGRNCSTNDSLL
PTHR1 agonist: qHTS for PTHR1 Agonists: Primary Screen; AID 743266, 2014; Potency, µM (top dose mostly 115 µM), for the others: at the highest dose activation, usual class: activators; 410,000 tested, 0.075% active; HEK293 GP2 PTHR1 cells, GloSensor cAMP luminescence, 1 h; Parathyroid hormone/parathyroid hormone-related peptide receptor (Homo sapiens), Q03431; also: potency is read from the fitted curve at half-maximal effect; nearly all actives have a fitted effect of over 55% in size
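HEK-293-derived GP2 cells expressing PTHR1 and a GloSensor cAMP reporter, 3,000/well, plated overnight, given luciferin plus IBMX (each 0.5 mM as added) for 1 h at 37 °C, then compound for 1 h at 37 °C. Luminescence was read after 15 min at room temperature.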
RGS4 inhibitor: Inhibitors of Regulator of G Protein Signaling (RGS) 4: qHTS. Regulator of G-protein signaling 4 (Homo sapiens), P49798. Transcreener GDP fluorescence polarization, RGS4-accelerated GTP hydrolysis. Potency, µM (highest dose often 114 µM), inactives show top-dose activity change, negative = inhibition, most hits filed as inhibitors. 390,000 tested, 0.039% active. AID 504845, 2011; also: potency is read from the fitted curve at half-maximal effect; % is scaled to controls: 0 for no effect and ±100 for the full control effect; nearly all actives have a fitted effect of over 75% in size
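MLSMR compounds (23 nl, pin-transferred) preincubated 10 min at room temperature with a 500nM (2x) first reagent, then RGS4 at 900nM (2x) plus Transcreener GDP mix added; fluorescence polarization (620/688 nm) read before and after 90 min at 30 °C.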
DRD3 agonist: qHTS of D3 Dopamine Receptor Agonist: qHTS | D(3) dopamine receptor (Homo sapiens), P35462 | D3R DiscoveRx beta-arrestin cells, luminescence, 90 min | max activation, % | 410,000 tested, 0.58% active | AID 652048, 2013; in the data active = max activation above about 30%; also: 0% is about no effect
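Agonist mode: compounds and dopamine controls were applied to plated cells for 90 min at 37 degrees C after an overnight attachment at 1500 cells/well. Luminescent read-out followed 30 - 60 minutes at room temperature with DiscoveRx detection reagent.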
D3 antag: qHTS of D3 Dopamine Receptor Antagonist: qHTS. D(3) dopamine receptor (Homo sapiens), P35462. D3R cells, DiscoveRx beta-arrestin luminescence, antagonist mode; stronger effect = lower value. 360,000 tested, 2.5% active. max response, negative = inhibition, %; in the data active = max response below about -50%; inconclusive = no clear call, values can overlap the other calls; also: % is scaled to controls: 0 for no effect and ±100 for the full control effect
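Cells plated overnight at 1500 cells/well, then exposed to library compounds with dopamine controls for 90 minutes at 37 degrees C. DiscoveRx reagent added for 30–60 minutes at room temperature; luminescence read, quantitative HTS format.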
Active calls of the source: *; [ ] = another dose, or the depositor's remark. Unless noted, calls follow the shape of the dose curve; as a rule, active = well fitted curve in the direction sought with a large enough effect; inconclusive = small, poorly fitted or top-dose-only effect, or another doubt; inactive = no such curve, though single readings can be large; an effect the other way counts as inactive or inconclusive.

Screening Cc1nn(-c2ccc(N3CCCC3)nn2)c(C)c1CCC(=O)Nc1ccc(F)c(Cl)c1 returned PTHR1 agonist -91.4%, RGS4 inhibitor 9.1% and DRD3 agonist 4.8.
Screening CCOc1ccc(S(=O)(=O)N2CCC(n3c(C)nc4cccnc43)CC2)cc1 returned PTHR1 agonist -7.8%, RGS4 inhibitor -1.3% and DRD3 agonist -9.6.
For CSc1ccc(OC2(C)CCN(Cc3ccc(C(C)C)cc3)C2)cc1 (stereo not drawn) the results were BRCA1 expr act -5.2%, PTHR1 agonist -21.3%, DRD3 agonist -11.6 and D3 antag -61.4*.
Screening CC1=CC(=O)Nc2ccccc2S1 returned BRCA1 expr act -13.7%, PTHR1 agonist -4.5%, RGS4 inhibitor inconclusive, DRD3 agonist -2.8 and D3 antag -11.7.
Screening Cc1nc2ccccn2c(=O)c1CCN1CCC(C(=O)c2ccc(F)cc2)CC1 returned BRCA1 expr act -14.6%, B2AR arrestin 0.2%, PTHR1 agonist -24.4%, RGS4 inhibitor 3.0%[56.9 µM], DRD3 agonist -94.7 and D3 antag -112.4*.
For C[C@H]1CN([C@@H](C)CO)C(=O)c2cc(-c3ccccc3F)cnc2O[C@@H]1CN(C)C(=O)NC1CCCCC1 the results were BRCA1 expr act 5.4%, PTHR1 agonist -22.7%, DRD3 agonist -5.4 and D3 antag 6.1.
`CCOC(=O)c1snc(C(=O)NC2CCCCC2)c1N` gave BRCA1 expr act 7.08µM*, B2AR arrestin -0.2%, PTHR1 agonist -20.9%, RGS4 inhibitor -13.3%, DRD3 agonist -1.5 and D3 antag 8.2.
COc1ccccc1N1CCN(/N=C/C=C\c2ccco2)CC1 was read as BRCA1 expr act 2.82µM*, B2AR arrestin 0.5%, PTHR1 agonist -22.3%, RGS4 inhibitor -41.8%, DRD3 agonist 3.5 and D3 antag -23.9.
`O=c1[nH][nH]c2c1C(C1CCCCC1)OC(C1CCCCC1)C2` (stereo not drawn) gave BRCA1 expr act 6.8%, PTHR1 agonist -21.1%, DRD3 agonist 5.5 and D3 antag 51.3.
`Cc1nc(SCC(=O)O)c2oc3ccccc3c2n1` gave BRCA1 expr act 7.7%, B2AR arrestin 0.1%, PTHR1 agonist inactive, RGS4 inhibitor 13.9%, DRD3 agonist -2.5 and D3 antag -25.6.
`O=C(NCC1CCCO1)c1ccccc1OCc1ccc(F)cc1` (stereo not drawn) gave BRCA1 expr act -16.3%, B2AR arrestin 0.1%, PTHR1 agonist inactive, RGS4 inhibitor -3.3%, DRD3 agonist -5.2 and D3 antag -65.9*.
Screening Cc1ccsc1C(=O)C1CCCN(Cc2cc(F)ccc2-n2cccn2)C1 (stereo not drawn) returned BRCA1 expr act -34.8%, B2AR arrestin 0.4%, PTHR1 agonist -15.5%, RGS4 inhibitor 7.0%, DRD3 agonist -18.4 and D3 antag -61.7*.
Screening O=C(CC[C@H]1O[C@@H](n2ccc(=O)[nH]c2=O)[C@H](O)[C@@H]1O)N[C@H](Cc1ccccc1)C(=O)NCCCc1ccccc1 returned BRCA1 expr act 2.3%, PTHR1 agonist -14.3%, DRD3 agonist -10.9 and D3 antag -6.2.
`CC(=O)c1cc(F)ccc1OCC(=O)Nc1ccc2c(c1)OCO2` gave BRCA1 expr act 1.26µM*, B2AR arrestin -0.2%, PTHR1 agonist -18.0%, RGS4 inhibitor -25.9%, DRD3 agonist -6.5 and D3 antag -23.7.
